PubChem BioAssay (NCATS)
Inconclusive results are not listed. The source made the active and inactive calls. The call rests on the fitted dose curve; in most records, active means well fitted inhibition curve with a large enough effect; inconclusive means small, poorly fitted or top-dose-only effect; inactive means flat fitted curve, though single readings scatter.

Target: Voltage-gated inwardly rectifying potassium channel KCNH2 (Homo sapiens) (UniProt Q12809)
Experiment: qHTS Assay for Small Molecule Inhibitors of the Human hERG Channel Activity (AID 588834);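 further: lower thallium flux fluorescence means stronger hERG block; nearly all actives have a fitted effect of over 50% in size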; on activity change, negative = inhibition: top concentration of the series differs between compounds
Conditions: U2OS BacMam hERG, FluxOR thallium flux fluorescence; series mostly up to 46.1 µM; activity change, negative = inhibition: at the top concentration
How it was run: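 Step 1: BacMam hERG transduction of U2OS, 4 hrs RT. Step 2: overnight 37 °C, plate 2000 cells/well, 4 hr. Step 3: FluxOR load, compound 10 min, stimulate, read fluorescence.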
On the % scale 0 is the no-effect control and ±100 the full control effect; potency means the concentration at half of the fitted maximal effect.

Sequence of Voltage-gated inwardly rectifying potassium channel KCNH2 (Homo sapiens) (Q12809 whole entry, looked up): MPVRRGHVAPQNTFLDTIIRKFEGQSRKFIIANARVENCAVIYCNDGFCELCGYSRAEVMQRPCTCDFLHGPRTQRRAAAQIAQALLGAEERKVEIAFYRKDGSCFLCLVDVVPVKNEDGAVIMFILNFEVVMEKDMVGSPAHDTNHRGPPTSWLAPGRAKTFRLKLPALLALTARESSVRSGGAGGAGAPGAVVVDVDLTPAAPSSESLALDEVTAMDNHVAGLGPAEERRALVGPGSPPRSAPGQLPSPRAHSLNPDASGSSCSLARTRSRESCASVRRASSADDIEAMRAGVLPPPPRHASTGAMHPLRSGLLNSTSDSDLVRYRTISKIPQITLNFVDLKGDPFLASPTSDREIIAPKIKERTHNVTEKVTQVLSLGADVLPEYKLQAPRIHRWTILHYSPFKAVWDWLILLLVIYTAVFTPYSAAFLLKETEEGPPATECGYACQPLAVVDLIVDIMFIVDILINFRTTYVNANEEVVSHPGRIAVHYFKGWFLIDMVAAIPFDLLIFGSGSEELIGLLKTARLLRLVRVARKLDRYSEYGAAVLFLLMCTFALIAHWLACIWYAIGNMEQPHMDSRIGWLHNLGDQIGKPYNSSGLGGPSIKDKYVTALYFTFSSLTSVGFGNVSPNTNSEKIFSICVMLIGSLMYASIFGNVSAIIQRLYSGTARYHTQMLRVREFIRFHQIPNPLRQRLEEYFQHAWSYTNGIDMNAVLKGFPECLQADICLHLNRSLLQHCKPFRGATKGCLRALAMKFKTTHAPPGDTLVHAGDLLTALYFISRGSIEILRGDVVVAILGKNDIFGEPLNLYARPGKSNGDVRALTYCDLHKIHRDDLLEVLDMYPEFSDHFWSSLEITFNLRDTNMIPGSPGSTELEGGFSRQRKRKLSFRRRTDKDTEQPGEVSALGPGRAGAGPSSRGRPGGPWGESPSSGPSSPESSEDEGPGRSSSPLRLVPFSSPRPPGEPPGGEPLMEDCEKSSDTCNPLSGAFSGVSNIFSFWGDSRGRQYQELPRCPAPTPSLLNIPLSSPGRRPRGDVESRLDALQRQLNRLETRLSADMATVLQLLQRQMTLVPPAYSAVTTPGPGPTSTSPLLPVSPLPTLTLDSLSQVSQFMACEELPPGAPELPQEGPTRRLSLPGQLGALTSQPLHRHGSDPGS

Row | Compound | Potency | activity change, negative = inhibition
1 | O=C(COc1ccc(Cl)cc1)N1CCN(Cc2ccc3c(c2)OCO3)CC1 | 15.8 µM (active) | –
2 | NC(=O)CC[C@@H]1NC(=O)[C@H](Cc2ccccc2)NC(=O)[C@H](Cc2ccc(O)cc2)NC(=O)CCSSC[C@@H](C(=O)N2CCC[C@H]2C(=O)N[C@@H](CCCN=C(N)N)C(=O)NCC(N)=O)NC(=O)[C@H](CC(N)=O)NC1=O | – | 4.89% (inactive)
3 | C[C@]12C=CC(=O)C=C1[C@@H](F)C[C@@H]1[C@@H]2[C@@H](O)C[C@@]2(C)[C@H]1CC[C@]2(O)C(=O)CO | – | 4.7% (inactive)
4 | CCN(CCCCOC(=O)c1ccc(OC)c(OC)c1)C(C)Cc1ccc(OC)cc1 (configuration not stated) | 2.24 µM (active) | –
5 | C#C[C@]1(O)CC[C@H]2[C@@H]3CCC4=CC(=O)CC[C@@H]4[C@H]3CC[C@@]21C | – | 3.72% (inactive)
6 | CCCCCC=CCC=CCCCCCCCC(=O)OCC | – | 15.7% (inactive)
7 | C[C@@H]1C[C@H]2[C@@H]3C[C@H](F)C4=CC(=O)C(Cl)=C[C@]4(C)[C@@]3(F)[C@@H](O)C[C@]2(C)[C@@]1(O)C(=O)CO | – | -3.03% (inactive)
8 | CC(C)COC(=O)c1ccc(N)cc1 | – | -2.78% (inactive)
9 | CC(=O)[C@H]1CC[C@H]2[C@@H]3C[C@H](C)C4=CC(=O)CC[C@]4(C)[C@H]3[C@@H](O)C[C@]12C | – | -19.7% [at 20.6 µM] (inactive)
10 | C[C@]12C=CC(=O)C=C1CC[C@@H]1[C@@H]2[C@@H](O)C[C@@]2(C)[C@H]1CC[C@]2(O)C(=O)CO | – | -0.49% (inactive)
11 | O=C(N/N=C/c1ccccc1O)c1ccncc1 | – | 43.1% (inactive)
12 | OC[C@@H](O)[C@@H](O[C@@H]1O[C@H](CO)[C@H](O)[C@H](O)[C@H]1O)[C@H](O)[C@@H](O)CO | – | 4.93% (inactive)
